The text below walks through data of PubChem BioAssay (NCATS).

Records with an inconclusive call do not appear. The source made the active and inactive calls. Unless noted, calls follow the shape of the dose curve; as a rule, active = well fitted curve in either direction with a large enough effect (not every such curve was filed as active); inconclusive = small, poorly fitted or top-dose-only effect, or another doubt; inactive = flat fitted curve, though single readings scatter.

Assay [1] has as its target Lysosomal acid glucosylceramidase (Homo sapiens) (UniProt P04062). The experiment in a line: Glucocerebrosidase-p2 (AID 348; in the data active = potency below about 10 µM; also: potency is read from the fitted curve at half-maximal effect). Particulars: purified GBA, blue fluorogenic substrate, 40 min. Summed up: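 Normal human glucocerebrosidase (0.2 nM) with blue fluorogenic substrate (80 uM final) in citrate/phosphate pH 5.9 with 10mM sodium taurocholate, 0.01% tween-20; 40 min RT, NaOH/glycine stop; fluorescence Ex 365/Em 440; AC50 from a titration from 0.6 nM upwards.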

Assay [2] is described as follows: AP1 Signaling Pathway (AID 357).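 Also: ME-180 reporter cells stimulated with EGF at its EC50 level; % is scaled to controls: 0 for no effect and ±100 for the full control effect.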 Particulars: ME-180 AP-1-bla reporter, EGF-induced, beta-lactamase ratio, 5 h; at 7.69 µM (top of the series) unless noted. Summed up: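 A ratiometric CCF4 readout (405 nm excitation; 460 and 530 nm emission) quantified AP-1-driven beta-lactamase in ME-180 cells after 5 h with compound and EC50 EGF; AC50 values were derived for activators and inhibitors.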

A short description of assay [3]: NFAT Signaling Pathway (AID 444).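 Also: carbachol stimulus at about its EC50 of 1 µM final; % is scaled to controls: 0 for no effect and ±100 for the full control effect.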 Particulars: Jurkat NFAT-bla M1, carbachol, beta-lactamase ratio, 5 h; at 7.69 µM (top of the series) unless noted. Summed up: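 Read-out: CCF4 FRET ratio (460 nm/530 nm) after 1 h RT dye loading, used for %activity and AC50 from titration series. Cells: Jurkat NFAT-β-lactamase/M1 line, treated with compound plus 1 uM carbachol for 5 h, 37 °C.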

Assay [4] is described as follows: Stat Signaling Pathway (AID 446).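 Also: ME-180 cervical cancer cells given 40 pM IL-6 alongside compound; SIE-controlled beta-lactamase reporter measured as 460/530 nm FRET emission ratio; % is scaled to controls: 0 for no effect and ±100 for the full control effect.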 Particulars: ME-180 (cervical carcinoma) SIE beta-lactamase reporter, IL-6 stimulated, 5 h; at 7.69 µM (top of the series) unless noted. In outline: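 Compound effects on IL-6-induced STAT reporter activity were measured in ME-180 cells. After overnight culture, cells were co-treated with 40 pM IL-6 for 5 hrs before beta-lactamase substrate loading at room temperature.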

Assay [5] has as its target Glucocorticoid receptor (Homo sapiens) (UniProt P04150). The assay is described as follows: GR-EFC Redistribution (AID 451; calls by dose curve; also: potency is read from the fitted curve at half-maximal effect). Particulars: CHO-K1 GR-EFC translocation, beta-gal luminescence, 2 h. Summed up: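 Translocation of GR-ED fusion to nuclear EA restores b-gal, read by luminescence after 1 h room-temperature detection. Engineered CHO-K1 biosensor cells, 1,000/well, exposed 2 h at 37 C to titrations up to 46 uM final.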

The target of assay [6] is 3',5'-cyclic-AMP phosphodiesterase 4B (Homo sapiens) (UniProt Q07343). The experiment in a line: qHTS Assay for Inhibitors of PDE-IV (AID 607; active = well fitted activation curve with a large enough effect in the main read-out, with a control signal flat, not every such curve was filed as active; also: % of control where 0% means no effect). Particulars: HEK293 ACTOne CNG channel cells, membrane potential fluorescence; series mostly up to 22.9 µM. In outline:
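ACTOne HEK293 cells carry a modified cAMP-gated CNG channel and express endogenous PDE4; plated 1000 cells/well, compounds up to 22.9 uM final. Membrane-potential dye fluorescence (ex 535/em 590) was read; parental cells received 10 uM forskolin + 100 uM RO 20-1724.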

Assay [7] in a line: qHTS Assay for Lipid Storage Modulators (AID 1519; calls by dose curve). Particulars: Drosophila S3 cells, BODIPY lipid droplet/cell ratio, laser cytometry, cells loaded with oleic acid; for activity change, negative = inhibition: at 57.5 µM (top of the series). Summed up: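 Cells seeded at 5,000 per well were treated with compounds over a concentration series and loaded with oleic acid (400 uM, as added). Lipid droplet fluorescence (488 nm excitation, 500-530 nm channel) was read by laser-scanning cytometry and normalized to 20 uM Triacsin C.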
A general note: qHTS replaces the single test concentration by a dilution series.

Assay [8] concerns the target Mitogen-activated protein kinase 10 (Mus musculus) (UniProt Q61831). The assay is described as follows: JNK3 AlphaScreen Assay (AID 530).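 Also: kinase came from lysate of stimulated human HepG2 cells; signal reports phosphorylation of biotinylated GST-cJun 1-79 at Ser73 with 10 µM ATP; % is scaled to controls: 0 for no effect and ±100 for the full control effect.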 Particulars: JNK3 lysate, c-Jun phosphorylation; series mostly up to 57.1 µM. In outline: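 qHTS titrations with 15 min compound pre-incubation before adding ATP (10 uM final). Read-out: AlphaScreen of Ser73-phosphorylated biotin-GST-cJun using HepG2 lysate JNK3 activated by IL-1β and TNFα.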
For orientation: In Alpha technology, singlet oxygen from a donor bead excites a nearby acceptor bead.

In assay [9] the target is Glucocorticoid receptor (Homo sapiens) (UniProt P04150). The experiment in a line: GR-GFP Redistribution (AID 450;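 active = compounds whose dose series gives a full or clear partial fitted curve of increased nuclear translocation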; also: potency is read from the fitted curve at half-maximal effect). Particulars: U2OS GR-GFP nuclear translocation, laser cytometry, 2 h.
Sequence of Glucocorticoid receptor (Homo sapiens) (P04150 whole entry, looked up, the tested form may be a part): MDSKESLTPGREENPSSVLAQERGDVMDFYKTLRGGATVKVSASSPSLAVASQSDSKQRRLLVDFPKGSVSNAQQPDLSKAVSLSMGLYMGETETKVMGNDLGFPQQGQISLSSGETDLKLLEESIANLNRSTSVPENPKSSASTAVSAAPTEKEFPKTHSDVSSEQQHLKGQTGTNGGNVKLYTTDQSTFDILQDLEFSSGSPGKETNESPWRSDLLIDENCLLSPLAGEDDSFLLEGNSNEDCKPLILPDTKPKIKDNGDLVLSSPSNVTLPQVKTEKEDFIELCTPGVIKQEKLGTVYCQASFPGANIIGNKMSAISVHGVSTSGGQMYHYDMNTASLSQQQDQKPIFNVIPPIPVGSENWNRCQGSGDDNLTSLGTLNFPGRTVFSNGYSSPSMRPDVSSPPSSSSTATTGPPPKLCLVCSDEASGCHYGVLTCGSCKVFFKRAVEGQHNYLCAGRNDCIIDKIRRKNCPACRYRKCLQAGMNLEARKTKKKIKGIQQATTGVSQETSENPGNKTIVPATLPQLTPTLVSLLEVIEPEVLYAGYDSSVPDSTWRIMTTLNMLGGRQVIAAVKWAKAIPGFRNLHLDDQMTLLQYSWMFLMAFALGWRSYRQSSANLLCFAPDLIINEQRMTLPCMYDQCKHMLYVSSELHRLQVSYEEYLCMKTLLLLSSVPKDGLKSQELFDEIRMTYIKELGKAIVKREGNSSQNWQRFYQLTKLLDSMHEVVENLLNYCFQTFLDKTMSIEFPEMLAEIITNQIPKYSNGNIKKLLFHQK
A short description of assay [10]: Confirmation and Secondary Assay for Modulators of Hemoglobin Beta Chain Splicing at IVS2 654 locus (AID 910; active = well fitted curve in the direction sought with a large enough effect; an effect the other way counts as inactive or inconclusive;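 also: HeLa cells stably carrying EGFP split by mutant beta-globin IVS2-654 intron; per-well total GFP intensity by laser scanning cytometry after 2-day treatment; % of control where 0% means no effect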). Particulars: HeLa EGFP-654 splicing reporter, GFP fluorescence, 48 h; series mostly up to 38.3 µM. Summed up: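 Readout: per-well total peak green fluorescence (488 nm ex, 500–520 nm em) from objects 5–250 µm, reflecting correct splicing of an EGFP-654 reporter. Compounds were applied for 2 days at 37 °C to overnight-plated HeLa EGFP-654 cells; controls were DMSO and 500 nM IVS2-654 PNA.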

A short description of assay [11]: Confirmation and Secondary Assay for Modulators of Hemoglobin Beta Chain Splicing at IVS2 705 locus (AID 930; active = well fitted curve in the direction sought with a large enough effect; an effect the other way counts as inactive or inconclusive;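 also: HeLa cells stably expressing the EGFP-705 splicing reporter; GFP fluorescence per well restored by corrected splicing of the IVS2-705 intron in EGFP; % of control where 0% means no effect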). Particulars: HeLa EGFP-705 splicing reporter, GFP fluorescence, 48 h; series mostly up to 38.3 µM. Summed up:
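Assay measures total GFP intensity per well in HeLa EGFP-705 cells after 2 days with compound; mis-splicing normally truncates EGFP, so fluorescence indicates corrected splicing.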

The target in assay [12] is Ubiquitin carboxyl-terminal hydrolase 1 (Homo sapiens) (UniProt O94782). The assay is described as follows: Inhibitors of USP1/UAF1: Pilot qHTS (AID 504865; active = well fitted curve in the direction sought with a large enough effect; an effect the other way counts as inactive or inconclusive;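 also: rhodamine fluorescence freed from ubiquitin-rhodamine substrate followed over time; top concentration of the series differs between compounds; % is scaled to controls: 0 for no effect and ±100 for the full control effect; nearly all actives have a fitted effect of over 35% in size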). Particulars: purified USP1/UAF1, Ub-rhodamine cleavage fluorescence; series mostly up to 54.9 µM. Summed up:
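1nM USP1/UAF1 + cpd, 15 min RT; start w/ Ub-Rho 150nM final; kinetic FL 480/540 nm, 6 reads q60 s. Buffer 50mM HEPES pH 7.8, 0.5mM EDTA, 1mM TCEP, 0.01% Tween-20, 0.1 mg/ml BSA.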

Where [13] appears, read: measured here: cell count channel max response.
Where [14] appears, read: measured here: lipid channel max response.

Sequence of 3',5'-cyclic-AMP phosphodiesterase 4B (Homo sapiens) (Q07343 whole entry, looked up): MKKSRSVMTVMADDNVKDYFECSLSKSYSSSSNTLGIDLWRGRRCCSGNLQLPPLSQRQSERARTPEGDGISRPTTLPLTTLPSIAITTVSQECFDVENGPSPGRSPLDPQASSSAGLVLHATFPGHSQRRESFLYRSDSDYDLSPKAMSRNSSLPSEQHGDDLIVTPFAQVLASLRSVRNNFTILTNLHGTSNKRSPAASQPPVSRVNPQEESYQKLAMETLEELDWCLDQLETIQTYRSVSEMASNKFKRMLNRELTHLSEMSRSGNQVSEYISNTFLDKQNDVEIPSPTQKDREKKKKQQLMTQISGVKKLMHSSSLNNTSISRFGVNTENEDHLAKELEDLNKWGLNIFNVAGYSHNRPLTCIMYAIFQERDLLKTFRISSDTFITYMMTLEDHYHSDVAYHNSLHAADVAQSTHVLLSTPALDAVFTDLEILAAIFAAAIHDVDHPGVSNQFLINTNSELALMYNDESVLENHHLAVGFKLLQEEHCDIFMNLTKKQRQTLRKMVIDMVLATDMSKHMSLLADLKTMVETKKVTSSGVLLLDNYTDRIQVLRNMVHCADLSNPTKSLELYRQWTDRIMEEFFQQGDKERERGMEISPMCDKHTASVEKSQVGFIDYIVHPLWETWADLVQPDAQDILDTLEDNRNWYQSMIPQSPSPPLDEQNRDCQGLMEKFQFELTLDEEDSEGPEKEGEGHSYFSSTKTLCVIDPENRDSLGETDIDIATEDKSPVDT
Sequence of Lysosomal acid glucosylceramidase (Homo sapiens) (P04062 whole entry, looked up): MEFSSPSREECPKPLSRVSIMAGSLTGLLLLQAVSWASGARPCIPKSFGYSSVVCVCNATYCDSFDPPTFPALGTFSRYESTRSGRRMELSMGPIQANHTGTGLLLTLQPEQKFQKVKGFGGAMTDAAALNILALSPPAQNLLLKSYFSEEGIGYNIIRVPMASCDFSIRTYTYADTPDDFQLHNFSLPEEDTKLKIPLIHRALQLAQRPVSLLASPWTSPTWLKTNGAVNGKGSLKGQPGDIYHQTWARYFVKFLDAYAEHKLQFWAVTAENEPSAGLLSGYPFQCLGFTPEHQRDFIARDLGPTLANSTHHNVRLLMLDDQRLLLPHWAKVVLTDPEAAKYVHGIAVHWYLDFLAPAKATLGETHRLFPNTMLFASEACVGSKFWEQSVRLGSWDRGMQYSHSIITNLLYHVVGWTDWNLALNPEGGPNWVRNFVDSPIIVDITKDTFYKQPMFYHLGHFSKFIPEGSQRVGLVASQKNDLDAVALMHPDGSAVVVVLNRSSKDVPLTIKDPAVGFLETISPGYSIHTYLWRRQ
Sequence of Ubiquitin carboxyl-terminal hydrolase 1 (Homo sapiens) (O94782 whole entry, looked up): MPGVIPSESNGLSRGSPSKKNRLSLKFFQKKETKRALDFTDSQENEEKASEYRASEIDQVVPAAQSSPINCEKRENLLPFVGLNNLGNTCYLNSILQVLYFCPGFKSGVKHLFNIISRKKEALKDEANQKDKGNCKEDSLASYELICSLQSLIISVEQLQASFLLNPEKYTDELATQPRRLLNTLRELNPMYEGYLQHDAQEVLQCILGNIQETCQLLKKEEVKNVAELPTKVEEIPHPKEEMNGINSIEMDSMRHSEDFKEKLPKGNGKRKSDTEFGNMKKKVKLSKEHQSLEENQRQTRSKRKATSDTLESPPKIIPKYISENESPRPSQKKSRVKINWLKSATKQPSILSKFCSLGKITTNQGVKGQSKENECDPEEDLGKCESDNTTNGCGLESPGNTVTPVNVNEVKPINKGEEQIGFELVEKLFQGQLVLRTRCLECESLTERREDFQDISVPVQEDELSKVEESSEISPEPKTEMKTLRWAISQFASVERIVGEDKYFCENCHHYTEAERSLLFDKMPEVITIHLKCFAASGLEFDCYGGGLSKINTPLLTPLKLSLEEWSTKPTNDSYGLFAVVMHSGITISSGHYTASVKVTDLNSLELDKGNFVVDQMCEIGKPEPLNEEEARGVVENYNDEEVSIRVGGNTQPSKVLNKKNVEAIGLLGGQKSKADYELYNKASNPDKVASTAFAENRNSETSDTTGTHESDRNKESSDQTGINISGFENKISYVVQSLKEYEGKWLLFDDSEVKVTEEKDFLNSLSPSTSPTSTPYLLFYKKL

In the case of `O=C(c1ccncc1)N1CCC[C@@]2(CCN(c3cccc(-c4ccccc4)c3)C2)C1`, the results for the Potency in [1] and in assay [5] were > 11.4 µM (inactive) and > 46 µM (inactive), respectively. Moreover, the results for the activity change, negative = inhibition in assay [2], in assay [3] and in assay [7] were -13.8% (inactive), -1.5% (inactive) and 1.7% (inactive), respectively. In [4], the activity, negative = inhibition was -6.3% (inactive). For the same compound, in [6], the Potency result is “inactive”. Also, the max response in assay [7] (setting [13]) worked out at 8.47%; in [7] (setting [14]), 13%.
Regarding `N#Cc1ccc(CN2CCCC3(CCNCC3)C2)cc1`, the Potency in assay [1] is > 11.4 µM (inactive); in [5], > 46 µM (inactive). In addition, the activity change, negative = inhibition in assay [2] was 6.69% (inactive); in [3], -22.5% (inactive); in assay [7] it was 1.45% (inactive). Moreover, the activity, negative = inhibition in [4] is -0.579% (inactive). Besides, the Potency entry in assay [8] and in [6] was “inactive” each time. Also, the max response in [7] (setting [13]) was determined as 12.8%; in assay [7] (setting [14]), 18.2%.
Take `Cc1cccc(CNc2ncnc3ccc(-c4cccc(NS(C)(=O)=O)c4)cc23)c1`: the Potency in assay [1] was > 11.4 µM (inactive); in assay [9], > 46 µM (inactive); in [5] it was > 46 µM (inactive). In addition, the activity change, negative = inhibition in assay [3] is 12.3% (inactive); in assay [7] it was -4.87% (inactive). In addition, the activity, negative = inhibition in assay [4] is -1.79% (inactive). The Potency result in assay [8], in assay [6] and in [10] was “inactive” each time. Besides, the result in assay [11] was inactive. The max response is -15.4% in assay [7] (setting [13]) and -18.6% in [7] (setting [14]).
`CN(C)Cc1ccccc1-c1ccc2ncnc(NCc3cccs3)c2c1`: the Potency is > 11.4 µM (inactive) in assay [1], > 46 µM (inactive) in assay [9] and > 46 µM (inactive) in [5]. Besides, the activity change, negative = inhibition in [2] was 4.22% (inactive); in [3] it was -20.1% (inactive); in assay [7] it was 7.62% (inactive). Further, in assay [4], the activity, negative = inhibition was -19.4% (inactive). For the same compound, the Potency result in assay [8], in [10] and in [12] was “inactive” each time. The call in assay [11] was inactive. The max response in [7] (setting [13]) is -0.921%; in assay [7] (setting [14]), 6.51%.
Turning to `CN1CCN(c2ccnc(-c3ccccc3C(F)(F)F)n2)CC1`, the Potency in [1] is > 11.4 µM (inactive); in assay [9], > 46 µM (inactive); in assay [5], > 46 µM (inactive). Moreover, the activity change, negative = inhibition in assay [2] is 8.46% (inactive); in assay [7], 3.24% (inactive). The activity, negative = inhibition in assay [4] is 3.89% (inactive). Further, the Potency entry in assay [8], in [10] and in assay [12] was “inactive” in each case. Moreover, in [11], the call was inactive. For the same compound, the max response was -19.5% in [7] (setting [13]) and -14.8% in assay [7] (setting [14]).
`c1ccc2c(N3CCNCC3)nc(-c3ccoc3)nc2c1`: the figures for the Potency in assay [1], in assay [9] and in assay [5] were > 11.4 µM (inactive), > 46 µM (inactive) and > 46 µM (inactive), respectively. Further, the activity change, negative = inhibition in assay [2] was 0.826% (inactive); in [3] it was -11.1% (inactive); in assay [7] it was 8.78% (inactive). Besides, the activity, negative = inhibition in assay [4] is 28% (inactive). The Potency result in assay [8] is “inactive”. Besides, the result in [11] was inactive. Besides, the max response in assay [7] (setting [13]) is 9.44%; in assay [7] (setting [14]) it was 17.6%.
Take `COCCn1c(=O)c(-c2ccc(F)cc2)nc2cnc(Oc3ccc(OC)cc3)nc21`: the Potency in assay [1] is > 11.4 µM (inactive); in assay [9], > 9.22 µM (inactive); in [5], > 46 µM (inactive). Moreover, the activity change, negative = inhibition in assay [2] was -14.8% (inactive); in assay [3], 0.536% (inactive); in assay [7], -18.7% (inactive). Moreover, the activity, negative = inhibition in assay [4] was -13.7% (inactive). Further, the Potency result in assay [8] and in assay [6] was “inactive” each time. In addition, the values for the max response in assay [7] (setting [13]) and in assay [7] (setting [14]) were -18.1% and -27.4%, respectively.
